MIN6 prolif – induces beta-cell replication in MIN6 cells; MIN6 cells proliferation, ATPlite luminescence, 48 h; cells starved in 0.2% serum; 100% = growth in 10% serum; proliferation, % at 10 µM; hit rate 0.29% among 330,000; AID 2380;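 active = compounds whose signal lies at least 3.5 SD above the mean of all wells on their plate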;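 also: 0% = DMSO-treated cells in low-serum medium and 100% = 10% serum control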
CHT PAM – allosteric activators of human choline transporter CHT | Q9GZV3 | CHT-expressing cells, membrane potential dye, choline EC20; hits give high values; LV-AA mutant CHT in HEK293 cells | B-score at 10 µM | hit rate 0.49% among 310,000;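 active = initial fluorescence not abnormally high and integrated response B-score, plate-corrected, over 3 SD above library mean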
Target sequence (Q9GZV3 whole entry, looked up): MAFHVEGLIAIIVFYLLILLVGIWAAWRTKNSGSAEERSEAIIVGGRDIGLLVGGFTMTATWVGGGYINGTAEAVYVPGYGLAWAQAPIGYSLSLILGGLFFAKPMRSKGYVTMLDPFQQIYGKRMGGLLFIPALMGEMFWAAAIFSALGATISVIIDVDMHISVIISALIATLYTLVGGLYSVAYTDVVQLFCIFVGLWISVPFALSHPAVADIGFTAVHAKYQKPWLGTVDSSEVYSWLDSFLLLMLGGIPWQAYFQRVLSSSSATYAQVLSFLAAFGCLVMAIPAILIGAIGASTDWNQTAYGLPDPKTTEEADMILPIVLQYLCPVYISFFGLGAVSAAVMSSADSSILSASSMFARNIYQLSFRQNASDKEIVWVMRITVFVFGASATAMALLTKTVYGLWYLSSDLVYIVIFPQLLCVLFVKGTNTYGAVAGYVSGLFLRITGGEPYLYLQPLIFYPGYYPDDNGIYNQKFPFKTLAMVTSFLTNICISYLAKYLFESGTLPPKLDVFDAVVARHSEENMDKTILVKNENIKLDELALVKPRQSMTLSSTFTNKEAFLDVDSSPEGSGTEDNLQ
H9c2 TAG inh – inhibitors of triacylglycerol accumulation | AID 651582 | inhibition, % at 12.5 µM | H9c2 cells, Nile Red lipid (TAG) fluorescence; cells loaded with 200 µM oleic acid | hit rate 0.66% among 230,000;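 active = pattern-corrected inhibition of lipid staining of at least 50% with the nuclear-stain viability signal not falling by more than 50%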;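 also: 0% = DMSO wells and 100% = triacsin C control wells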
CHT inh – inhibitors of human choline transporter CHT. Q9GZV3. CHT-expressing cells, membrane potential dye, choline response; hits give low values. B-score at 10 µM. hit rate 0.86% among 310,000;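 active = B-score over 3 SD under the library average, and starting fluorescence ratio not unusually high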;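 also: choline stimulus applied at its EC90 after an EC20 pre-addition; B-score computed on integrated fluorescence ratio after choline addition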
The depositor's hits bear a star; ! = a repeat was not active. In the library only some 1.7% were active in any assay of this set; here they are far more common.

`CCCN(CCC)CCCNC(=S)Nc1ccc2nc(N3CCCC3)cc(C)c2c1` gave MIN6 prolif -5, CHT PAM inactive and CHT inh -9.5*.
C#CCOCCOCCOCCNc1nc(N2CCN(C(=O)CCCCCCCCCCNC(=O)[C@H](CCCCN)n3cc(CCO)nn3)CC2)nc(N2CCN(C(=O)CCCCCCCCCCNC(=O)[C@H](CCCN=C(N)N)n3cc(C[C@@H](C)CC)nn3)CC2)n1 was read as MIN6 prolif -8, CHT PAM inactive, H9c2 TAG inh -45 and CHT inh inactive.
For C(=N\NC1=Nc2cccc3cccc1c23)/c1ccccn1 the results were H9c2 TAG inh 51*.
Cc1ccc(S(=O)(=O)N(CC(=O)Nc2cccc(C(F)(F)F)c2)C(=O)N2CCN(C)CC2)cc1 was read as MIN6 prolif 1, CHT PAM inactive, H9c2 TAG inh 9 and CHT inh inactive.
CCOc1ccc(C2/C(=C(/O)c3ccc(S(=O)(=O)N4CCCCC4)cc3)C(=O)C(=O)N2CCCOC)cc1OC (centres undefined) was read as MIN6 prolif 1, CHT PAM inactive, H9c2 TAG inh 12 and CHT inh inactive.
For C#CCOCCOCCOCCNc1nc(N2CCN(C(=O)CCCCCCCCCCNC(=O)[C@H](CCCCN)n3cc(C[C@@H](C)CC)nn3)CC2)nc(N2CCN(C(=O)CCCCCCCCCCNC(=O)[C@H](CCCCN)n3cc(C[C@@H](C)CC)nn3)CC2)n1 the results were CHT PAM inactive, H9c2 TAG inh 88* and CHT inh inactive.
Cc1c(OC(C)C(=O)NCc2ccncc2)ccc2c3c(c(=O)oc12)CCCC3 (centres undefined) was read as MIN6 prolif 0, CHT PAM inactive and CHT inh -5*.
For O=C(N/N=C/c1cc(Cl)ccc1O)c1ccncc1 the results were MIN6 prolif -2, CHT PAM inactive, H9c2 TAG inh 53* and CHT inh inactive.
`CCOC(=O)c1c(NC(=O)CSc2nnc(-c3cccc(C)c3)n2CC)sc(C(C)=O)c1C` gave MIN6 prolif -1, CHT PAM inactive, H9c2 TAG inh 16 and CHT inh inactive.
S=c1[nH]nc(-c2cccnc2)n1C1CCCCC1 was read as MIN6 prolif 0, CHT PAM inactive and CHT inh inactive.
Screening Nc1nc2ccccc2n1CCOc1ccccc1Cl returned MIN6 prolif -3, CHT PAM inactive and CHT inh -14*.
For Cc1ccc(C(=O)O)cc1N1C(=O)c2cccc3c([N+](=O)[O-])ccc(c23)C1=O the results were MIN6 prolif -5, CHT PAM inactive, H9c2 TAG inh 11 and CHT inh -5*.
CCC(C)(C)c1ccc(OCCCC[n+]2ccccc2)c(C(C)(C)CC)c1 was read as MIN6 prolif -6, CHT PAM inactive, H9c2 TAG inh 52* and CHT inh inactive.
`COc1cc(C(=O)NC2CCN(C)CC2)ccc1Nc1ncc2c(n1)N(C1CCCC1)CCC(=O)N2C(C)C` gave H9c2 TAG inh 58*.
For CC(C)S(=O)(=O)C1=NSC2=NC(=O)/C(=C\c3ccc(OC(=O)c4ccco4)cc3)C(=N)N21 the results were MIN6 prolif -1, CHT PAM inactive and CHT inh -8.2*.
For CC(=O)n1cc(N(C(=O)CCl)c2ccccc2)c2ccccc21 the results were MIN6 prolif -4, CHT PAM inactive, H9c2 TAG inh 65* and CHT inh inactive.
Screening COc1ccc(CCNC(=O)c2cc([N+](=O)[O-])ccc2N2CCOCC2)cc1 returned MIN6 prolif -4, CHT PAM inactive, H9c2 TAG inh 11 and CHT inh inactive.
`Nc1c2c(nc3ccccc13)CCCC2` gave MIN6 prolif 0, CHT PAM 7.6*!, H9c2 TAG inh 12 and CHT inh inactive.
Screening Cc1ccc2nc3c(cc(C(=O)NC4CCCC4)c(=N)n3CCCn3ccnc3)c(=O)n2c1 returned MIN6 prolif -1, CHT PAM 6.4* and CHT inh inactive.
COc1ccccc1-n1c(=O)oc2ccc(Cl)cc2c1=O was read as MIN6 prolif -4, CHT PAM inactive, H9c2 TAG inh -8 and CHT inh -8.5*.
Screening COc1cc(C(CCN2CCCC(C)C2)c2c(OC)cc(OC)c3c2OC(=O)CC3c2ccc(N(C)C)cc2)cc(OC)c1OC (centres undefined) returned MIN6 prolif -8, CHT PAM inactive, H9c2 TAG inh 19 and CHT inh -5.1*.
`Cc1cc(C)cc(C(=O)N2CC(=O)Nc3ccccc32)c1` gave MIN6 prolif -3, CHT PAM inactive, H9c2 TAG inh 55* and CHT inh inactive.
`COc1cc(OC)cc(C(=O)NNC(=O)CCc2nc3ccccc3c(=O)[nH]2)c1` gave MIN6 prolif 0 and H9c2 TAG inh -9.
`Cc1ccc(NC(=O)C2CCN(S(=O)(=O)c3ccc4c(c3)NC(=O)C(C)S4)CC2)cc1Cl` (centres undefined) gave MIN6 prolif -8, CHT PAM inactive and CHT inh inactive.
`O=C(OCc1ccccc1Cl)c1cccnc1Cl` gave MIN6 prolif 2, CHT PAM inactive and CHT inh inactive.
Screening O=C(Nc1cccc(N=Cc2cc(Cl)cc(Br)c2O)c1)c1ccco1 returned MIN6 prolif -4, CHT PAM inactive and CHT inh -7.1*.
`COc1ccc(/C=C(\C#N)C(=O)OCC(=O)NC2CC2)cc1` gave MIN6 prolif 0, CHT PAM inactive, H9c2 TAG inh 0 and CHT inh inactive.
O=C(Cc1cccc2ccccc12)Nc1c(F)cccc1F was read as MIN6 prolif -5, CHT PAM inactive and CHT inh inactive.
CCn1cc(CNCc2cn(C)nc2-c2ccc(C3CCCCC3)cc2)cn1 was read as H9c2 TAG inh 14.
For CC(C)(C)c1ccc(C(=O)NCCC(=O)Nc2cc(Cl)ccc2N2CCOCC2)cc1 the results were MIN6 prolif -7 and H9c2 TAG inh 57*.
Cc1cc(Oc2cccc3c2S(=O)(=O)N(C2CCCC2)CC(COCc2ccccc2)O3)cc(C)c1C (centres undefined) was read as H9c2 TAG inh 16.
Screening CCNC(=O)C1(C)CCCN(Cc2cccc(Oc3ccccc3)c2)C1 (centres undefined) returned H9c2 TAG inh 12.
COc1cccc(/C=N/Nc2nc3ccccc3[nH]2)c1O was read as MIN6 prolif -6, CHT PAM inactive, H9c2 TAG inh 59* and CHT inh inactive.
Screening Cc1ccc(NC(=O)C(=Cc2ccc(C(=O)O)cc2)C(=O)Nc2ccc(C)cc2C)c(C)c1 returned MIN6 prolif -6, CHT PAM inactive, H9c2 TAG inh 56* and CHT inh inactive.
COc1ccc(C2NCCc3c2[nH]c2ccccc32)cc1COc1ccc(F)cc1 (centres undefined) was read as MIN6 prolif -6, CHT PAM inactive, H9c2 TAG inh 115* and CHT inh inactive.
Screening Cc1c(C(=O)OCC2CCCO2)[nH]c2c1C(=O)CC(c1ccco1)C2 (centres undefined) returned MIN6 prolif 3, CHT PAM inactive, H9c2 TAG inh 56* and CHT inh inactive.
`O=C(Nc1ccccc1N1CCCCC1)c1ccc(Cl)c([N+](=O)[O-])c1` gave MIN6 prolif -6, CHT PAM inactive, H9c2 TAG inh 31 and CHT inh inactive.
Cc1ccc2nc(-c3ccc(NC(=S)NC4CC(C)(C)NC(C)(C)C4)cc3)sc2c1 was read as MIN6 prolif -6, CHT PAM inactive, H9c2 TAG inh 53* and CHT inh inactive.
For CCC1=C(c2ccc(OC)cc2)CCC(C(=O)O)C1C (centres undefined) the results were H9c2 TAG inh 1.

Source: PubChem (several laboratories)
